In PubChem BioAssay:
The source made the active and inactive calls.

Experiments:
[1] = tested on: PRMT1 (protein arginine N-methyltransferase 1); assay: small molecules binding arginine methyltransferase PRMT1 – biochemical, small-molecule microarray, 635 nm fluorescence, primary screen (AID 1088); conditions: higher = more signal;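 further: binding of Prmt1 protein to compounds spotted on small-molecule microarray slides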
[2] = growth effects on S. cerevisiae YJM789 – YJM789 clinical isolate, OD600, 24 h, basal, primary screen (AID 1089); conditions: higher = more signal, called active from +8 up or from −8 down;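 further: growth of clinical yeast isolate S. cerevisiae YJM 789 seeded 1000 cells per well; test concentration not given here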
[3] = S. pombe growth modifiers, basal conditions – strain 972, OD600, 24 h, no modulator, primary screen (AID 1090);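 further: basal condition with compound alone and no growth modifier present; test concentration not given here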; conditions: S. pombe 972 growth, higher = more signal, called active from +8 up or from −8 down
[4] = budding yeast growth modifiers under rapamycin – strain BY4716, OD600, 96 h, primary screen (AID 1091); further: test concentration not given here; conditions: S. cerevisiae BY4716 + rapamycin, higher = more signal, called active from +8 up or from −8 down
[5] = molecular target: Torsin-1A-interacting protein 2 (Homo sapiens) (UniProt Q8NFQ8); assay: small molecules binding lysate-expressed LULL1 – cell lysate, human LULL1 lysate, 635/667 nm fluorescence, primary screen (AID 1092); conditions: small-molecule microarray, hLULL1 lysate binding, 635 nm fluorescence; higher = more signal;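 further: probe is lysate of COS7 cells overexpressing human LULL1; score merges per-feature 667 nm fluorescence with signal-to-noise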
[6] = optical density change of DRC41 E. coli – strain DRC41, OD650, 24 h, E. coli filamentation project, primary screen (AID 1093);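 further: MC1000 strain lacking acrAB efflux and sulA so SOS filamentation is blocked; test concentration not given here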; conditions: E. coli DRC41 growth, higher = more signal, called active from +8 up or from −8 down
[7] = probe aLefty2 binding to arrayed compounds – biochemical, biotinylated probe, 635/667 nm fluorescence, primary screen (AID 1094); conditions: small-molecule microarray, higher = more signal;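 further: score merges spot fluorescence near 667 nm with spot signal-to-noise ratio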
[8] = tested on: Noggin (protein binding on small-molecule microarray); assay: small molecules binding Noggin protein – biochemical, 635/667 nm fluorescence, primary screen (AID 1095); conditions: 635 nm fluorescence, higher = more signal;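 further: score merges 667 nm feature fluorescence with signal to noise over triplicate slides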
[9] = molecular target: Neurogenic locus notch homolog protein 3 (Homo sapiens) (UniProt Q9UM47); assay: small molecules binding NOTCH3 protein – biochemical, 635/667 nm fluorescence, primary screen (AID 1096); conditions: small-molecule microarray, 635 nm fluorescence, higher = more signal
[10] = probe aEGFR binding to arrayed compounds – biochemical, biotinylated probe, 635/667 nm fluorescence, primary screen (AID 1097); conditions: small-molecule microarray, higher = more signal;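 further: probe is a biotinylated anti-EGFR antibody binding compounds printed on slides; score combines fluorescence near 667 nm and signal to noise of each spot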

Chain of Torsin-1A-interacting protein 2 (Homo sapiens) (Q8NFQ8 whole entry, looked up): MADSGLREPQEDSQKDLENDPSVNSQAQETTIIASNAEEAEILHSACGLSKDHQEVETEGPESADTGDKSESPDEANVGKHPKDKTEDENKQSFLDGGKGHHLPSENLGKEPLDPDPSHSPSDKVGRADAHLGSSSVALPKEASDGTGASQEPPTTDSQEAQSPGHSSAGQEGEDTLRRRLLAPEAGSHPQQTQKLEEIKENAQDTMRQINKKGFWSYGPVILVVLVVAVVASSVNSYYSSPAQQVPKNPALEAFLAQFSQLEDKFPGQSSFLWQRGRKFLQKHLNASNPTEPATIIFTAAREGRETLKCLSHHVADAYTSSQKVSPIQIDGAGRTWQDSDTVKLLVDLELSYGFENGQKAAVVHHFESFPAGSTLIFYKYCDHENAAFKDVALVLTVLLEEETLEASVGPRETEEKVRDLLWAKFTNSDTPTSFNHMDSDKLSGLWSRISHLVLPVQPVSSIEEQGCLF
Chain of Neurogenic locus notch homolog protein 3 (Homo sapiens) (Q9UM47 whole entry, looked up): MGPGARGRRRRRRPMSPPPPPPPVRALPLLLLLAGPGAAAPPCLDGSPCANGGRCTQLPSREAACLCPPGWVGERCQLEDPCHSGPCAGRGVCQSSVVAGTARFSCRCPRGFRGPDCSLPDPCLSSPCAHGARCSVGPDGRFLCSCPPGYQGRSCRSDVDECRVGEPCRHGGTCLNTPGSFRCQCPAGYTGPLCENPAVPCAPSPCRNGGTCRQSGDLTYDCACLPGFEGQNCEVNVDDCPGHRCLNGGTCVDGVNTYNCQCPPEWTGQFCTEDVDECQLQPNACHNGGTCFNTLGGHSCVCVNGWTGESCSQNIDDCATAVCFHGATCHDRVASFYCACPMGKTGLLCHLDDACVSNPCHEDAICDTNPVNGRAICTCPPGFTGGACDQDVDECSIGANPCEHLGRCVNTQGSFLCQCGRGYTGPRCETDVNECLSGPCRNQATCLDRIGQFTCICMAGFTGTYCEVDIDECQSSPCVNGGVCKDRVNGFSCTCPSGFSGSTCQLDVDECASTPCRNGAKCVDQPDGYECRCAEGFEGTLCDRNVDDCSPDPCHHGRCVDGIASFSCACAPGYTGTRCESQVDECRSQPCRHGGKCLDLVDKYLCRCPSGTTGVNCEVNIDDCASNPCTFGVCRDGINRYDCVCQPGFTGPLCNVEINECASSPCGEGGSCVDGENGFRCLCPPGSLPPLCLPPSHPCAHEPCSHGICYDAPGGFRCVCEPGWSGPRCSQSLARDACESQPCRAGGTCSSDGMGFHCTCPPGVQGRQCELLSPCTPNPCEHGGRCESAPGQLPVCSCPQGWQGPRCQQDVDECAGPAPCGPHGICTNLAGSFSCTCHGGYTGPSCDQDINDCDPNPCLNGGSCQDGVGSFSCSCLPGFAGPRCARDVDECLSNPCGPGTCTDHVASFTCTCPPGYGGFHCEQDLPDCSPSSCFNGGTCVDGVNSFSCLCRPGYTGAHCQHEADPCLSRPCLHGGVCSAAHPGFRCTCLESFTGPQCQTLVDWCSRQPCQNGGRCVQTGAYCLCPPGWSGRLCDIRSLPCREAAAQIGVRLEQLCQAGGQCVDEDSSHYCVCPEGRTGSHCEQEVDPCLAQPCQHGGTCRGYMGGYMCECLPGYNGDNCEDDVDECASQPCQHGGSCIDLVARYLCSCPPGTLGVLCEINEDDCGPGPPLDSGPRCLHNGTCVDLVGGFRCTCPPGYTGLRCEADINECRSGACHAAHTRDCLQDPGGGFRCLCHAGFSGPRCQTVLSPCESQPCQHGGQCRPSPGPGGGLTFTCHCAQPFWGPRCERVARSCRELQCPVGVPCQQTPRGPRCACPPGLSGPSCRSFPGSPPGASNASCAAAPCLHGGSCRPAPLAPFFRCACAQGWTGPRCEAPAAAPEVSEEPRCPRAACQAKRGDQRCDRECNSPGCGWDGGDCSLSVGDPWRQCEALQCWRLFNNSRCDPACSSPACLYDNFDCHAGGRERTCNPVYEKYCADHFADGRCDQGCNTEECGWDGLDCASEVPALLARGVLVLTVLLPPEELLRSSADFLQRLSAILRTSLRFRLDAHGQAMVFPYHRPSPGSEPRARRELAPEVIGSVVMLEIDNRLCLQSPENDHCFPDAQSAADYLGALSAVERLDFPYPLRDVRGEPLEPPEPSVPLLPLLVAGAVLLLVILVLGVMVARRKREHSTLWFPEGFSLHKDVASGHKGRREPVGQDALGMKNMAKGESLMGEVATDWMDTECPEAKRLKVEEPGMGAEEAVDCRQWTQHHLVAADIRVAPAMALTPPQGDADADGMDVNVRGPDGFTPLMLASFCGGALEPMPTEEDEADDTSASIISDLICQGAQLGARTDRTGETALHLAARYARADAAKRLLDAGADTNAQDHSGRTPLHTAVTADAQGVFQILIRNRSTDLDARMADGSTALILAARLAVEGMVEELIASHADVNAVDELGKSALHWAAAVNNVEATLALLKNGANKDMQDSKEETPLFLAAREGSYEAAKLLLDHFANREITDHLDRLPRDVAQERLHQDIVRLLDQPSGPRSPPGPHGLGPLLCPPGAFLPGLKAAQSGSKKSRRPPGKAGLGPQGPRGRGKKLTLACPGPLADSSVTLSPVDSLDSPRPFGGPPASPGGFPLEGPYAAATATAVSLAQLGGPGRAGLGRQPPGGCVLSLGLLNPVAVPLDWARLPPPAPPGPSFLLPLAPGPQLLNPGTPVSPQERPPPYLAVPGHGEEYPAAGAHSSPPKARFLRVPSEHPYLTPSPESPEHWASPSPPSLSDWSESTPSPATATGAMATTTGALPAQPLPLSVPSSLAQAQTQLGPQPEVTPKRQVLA

Structure (SMILES)	composite z-score [1]	z-score [2]	z-score [3]	z-score [4]	composite z-score [5]	z-score [6]	composite z-score [7]	composite z-score [8]	composite z-score [9]	composite z-score [10]
COc1ccc(CCNC(=O)[C@@]2(c3ccc([N+](=O)[O-])cc3)CC(=O)N(CC34CC5CC(CC(C5)C3)C4)[C@@H]2c2ccc(CO)cc2)cc1	1.37	0.719 (inactive)	-0.063 (inactive)	6.65 (inactive)	2.11	-0.108 (inactive)	0.257	0.71	1.16	0.544
CCOc1cc(C(O)C2C=CC3C(=O)N(c4ccccc4)C(=O)C3N2Nc2ccc([N+](=O)[O-])cc2)ccc1O (stereo not given)	1.07	-0.441 (inactive)	0.442 (inactive)	-0.364 (inactive)	3.37	-0.961 (inactive)	-0.0534	0.0883	0.782	-0.067
CCOC(=O)[C@H]1C[C@H]2O[C@@]23C[C@H]1C(=O)N1CCCC1[C@@H]3O[Si](C)(C)C(C)(C)C (stereo not given in full)	0.105	-0.938 (inactive)	-3.58 (inactive)	-1.12 (inactive)	-0.0341	-0.788 (inactive)	0.807	0.478	-0.288	-0.149
C=CCNC(=O)[C@@H]1[C@H]2C(=O)O[C@H](c3ccccc3)[C@H](c3ccccc3)N2[C@H](c2ccc(O)cc2)[C@@]12C(=O)N(C(=O)OCCOC)c1ccccc12	1.53	0.655 (inactive)	0.625 (inactive)	2.8 (inactive)	3.25	1.11 (inactive)	-0.0458	0.559	0.509	-0.14
C=CC[C@@]1(C(=O)N2CCOCC2)N=C(c2ccc(OCCCO)cc2)O[C@@H]1c1ccccc1N=[N+]=[N-]	1.54	-1.27 (inactive)	-1.02 (inactive)	0.811 (inactive)	3.41	0.639 (inactive)	0.362	0.998	1.13	0.353
CC(C)N1CC=CC23O[C@@H]4C=CCOC(=O)[C@@H]4[C@H]2C(=O)N(CCO)[C@@H]3C1=O (stereo not given in full)	0.53	1.14 (inactive)	0.24 (inactive)	-0.938 (inactive)	3.37	0.73 (inactive)	-0.328	-0.431	0.173	-0.287
COCCOC(=O)N1C(=O)[C@@]2(c3cc(C#CCNC(N)=O)ccc31)[C@H](c1ccc(O)cc1)N1[C@H](c3ccccc3)[C@H](c3ccccc3)OC(=O)[C@H]1[C@@H]2C(=O)NC[C@H](O)c1ccccc1	1.55	0.71 (inactive)	1.2 (inactive)	0.611 (inactive)	1.62	-0.675 (inactive)	0.434	0.664	1.06	0.0586
N#Cc1ccc(NN2C(C(O)c3ccc([N+](=O)[O-])cc3)C=CC3C(=O)N(c4ccccc4)C(=O)C32)cc1 (stereo not given)	0.698	-0.0094 (inactive)	1.2 (inactive)	1.39 (inactive)	3.29	-1.75 (inactive)	0.0478	-0.299	1.06	0.0478
CC(C)CNC(=O)[C@@]1(c2ccc([N+](=O)[O-])cc2)CC(=O)N(CC23CC4CC(CC(C4)C2)C3)[C@@H]1c1ccc(CO)cc1I	1.54	0.951 (inactive)	0.864 (inactive)	3.26 (inactive)	3.06	-0.569 (inactive)	-0.0144	1.3	1.09	-0.0088
CC(C)C[C@@H]1NC(=O)[C@H]2C[C@@H](C(=O)NCCCCCCNC(=O)CS)[C@@H](c3cccc(OCCO)c3)N2C1=O	1.4	-2 (inactive)	0.251 (inactive)	0.24 (inactive)	2.85	0.645 (inactive)	-0.108	1.7	1.04	0.0798
CC(C)Cc1ccc(CN2CC[C@@H](NS(=O)(=O)c3ccccc3)C2)cc1	1.01	-14.6 (active)	-20.9 (active)	-3.57 (inactive)	0.846	-19.6 (active)	-0.296	0.864	0.12	-0.154
CN(C)CCCNC(=O)[C@@]1(Cc2ccccc2I)c2ccccc2C(=O)N(Cc2ccccc2C(F)(F)F)[C@H]1c1ccc(CO)cc1	1.05	-0.0554 (inactive)	-19.8 (active)	-2.58 (inactive)	3.45	-0.971 (inactive)	-0.16	-1.16	-0.848	-0.295
O=C1C[C@@](C(=O)NC2CC2)(c2ccc([N+](=O)[O-])cc2)[C@@H](c2ccc(CO)cc2)N1CC12CC3CC(CC(C3)C1)C2	1.27	-0.632 (inactive)	-1.06 (inactive)	0.122 (inactive)	1.61	0.587 (inactive)	0.0469	0.883	1.14	-0.0485
CC(C)(C)OC(=O)CC[C@@]1(C(=O)NCCN2CCOCC2)N=C(c2ccc(OCCCO)cc2)O[C@@H]1c1ccccc1	1.57	-0.444 (inactive)	0.0418 (inactive)	-0.552 (inactive)	3.1	1.03 (inactive)	0.37	0.755	0.807	0.285
CC(C)(C)N1CC=CC23O[C@@H]4/C=C\CCCOC(=O)C4[C@H]2C(=O)N(CCO)[C@@H]3C1=O (stereo not given in full)	-0.344	0.478 (inactive)	0.224 (inactive)	-0.1 (inactive)	1.94	1.54 (inactive)	-0.241	-0.551	-0.871	-0.272
